In PubChem BioAssay (NCATS) one finds Potency and outcome data, which are given here for twelve compounds.

Experiment [1] deals with Lysosomal acid glucosylceramidase (Homo sapiens) (UniProt P04062). Put plainly: Glucocerebrosidase-p2 (AID 348; in the data active means potency below about 10 µM; further: potency means the concentration at half of the fitted maximal effect). The following applies: purified GBA, blue fluorogenic substrate, 40 min. Summed up: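 Normal human glucocerebrosidase (0.2 nM) with blue fluorogenic substrate (80 uM final) in citrate/phosphate pH 5.9 with 10mM sodium taurocholate, 0.01% tween-20; 40 min RT, NaOH/glycine stop; fluorescence Ex 365/Em 440; AC50 from a titration from 0.6 nM upwards.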
Lysosomal acid glucosylceramidase (Homo sapiens), sequence (P04062 whole entry, looked up): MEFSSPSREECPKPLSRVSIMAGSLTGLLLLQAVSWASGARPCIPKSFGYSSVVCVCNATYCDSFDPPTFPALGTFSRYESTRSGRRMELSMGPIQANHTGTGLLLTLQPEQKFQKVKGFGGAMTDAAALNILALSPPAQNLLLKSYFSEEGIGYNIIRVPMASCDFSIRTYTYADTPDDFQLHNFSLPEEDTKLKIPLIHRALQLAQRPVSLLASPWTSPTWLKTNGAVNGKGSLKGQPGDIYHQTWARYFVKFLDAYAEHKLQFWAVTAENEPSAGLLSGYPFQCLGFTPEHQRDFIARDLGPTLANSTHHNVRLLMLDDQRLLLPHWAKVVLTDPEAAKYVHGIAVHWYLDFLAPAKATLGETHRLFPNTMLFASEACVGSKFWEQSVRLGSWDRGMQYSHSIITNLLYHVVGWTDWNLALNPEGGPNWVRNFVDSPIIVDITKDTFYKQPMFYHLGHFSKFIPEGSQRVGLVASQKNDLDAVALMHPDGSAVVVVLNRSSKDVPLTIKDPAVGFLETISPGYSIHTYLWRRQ

The target in experiment [2] is Cytochrome P450 1A2 (Homo sapiens) (UniProt P05177). Put plainly: p450-cyp1a2 (AID 410). Further: potency means the concentration at half of the fitted maximal effect. To be noted: recombinant CYP1A2, luciferin-ME demethylation, luminescence; series mostly up to 57 µM. Summed up:
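20nM CYP1A2, 100uM Luciferin-ME (=Km), 100mM KPO4; cpd 10 min RT; +NADPH regen, 60 min RT; stop/detect 20 min; luminescence. Normalized to furafylline 57 uM = full inhibition.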

Experiment [3] in a line: NFAT Signaling Pathway (AID 444; active means well fitted curve in either direction with a large enough effect, not every such curve was filed as active;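 further: carbachol stimulus at about its EC50 of 1 µM final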). To be noted: Jurkat NFAT-bla M1, carbachol, beta-lactamase ratio, 5 h; series mostly up to 17.2 µM. Summed up: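 Jurkat cells with NFAT-driven β-lactamase reporter and co-expressed M1 receptor, stimulated with carbachol (final 1 uM, ~EC50), compound titration, 5 h at 37 °C. CCF4 loaded 1 h at RT; 460/530 nm ratio gave %activity and AC50.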

Experiment [4] can be described thus: Cell Viability - BJ (AID 421).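 Further: potency means the concentration at half of the fitted maximal effect; cells exposed to compound for 40 hours at 37 °C before readout.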 The following applies: BJ fibroblast viability, qHTS. Summed up:
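Cytotoxicity in human BJ foreskin fibroblasts is scored as loss of cellular ATP after a 40-hour exposure, measured by luciferase luminescence. Controls are DMSO and 100 uM tamoxifen.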
(In qHTS, concentration-response curves come from the screen itself.)

The nature of experiment [5]: Cell Viability - Jurkat (AID 426;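 active means dose-dependent loss of cell ATP signal giving a full or clear fitted curve, ranked by lower potency value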;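 further: potency means the concentration at half of the fitted maximal effect; cells exposed to compound for 40 hours at 37 °C before ATP read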). To be noted: qHTS. Summed up:
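Luminescent ATP read-out (CellTiter-Glo, 20 min at room temperature) after 40 hr compound exposure at 37 °C of Jurkat E6-1 cells, 5000/well. Decreased ATP taken as cytotoxicity; AC50 from standard Hill equation.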

The nature of experiment [6]: Cell Viability - Hek293 (AID 427;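 active means compounds whose dose-response curve shows a full or clear partial loss of cell viability, called from curve shape rather than a numeric limit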;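 further: potency means the concentration at half of the fitted maximal effect; cells exposed to compound for 40 hours at 37 °C before reading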). The following applies: qHTS. Summed up:
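qHTS, human embryonic kidney (adenovirus-transformed) cells; 40 hr cpd, 37 °C; CellTiter-Glo ATP luminescence. Norm: DMSO = 0, 100 uM tamoxifen = 100% inhibition. Hill-fit AC50.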

Experiment [7] in a line: Cell Viability - HepG2 (AID 433).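 Further: potency means the concentration at half of the fitted maximal effect; cells exposed to compound for 40 hours; potency for ATP loss meaning cytotoxicity.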 To be noted: qHTS. The gist of the method:
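Cytotoxicity read as ATP loss (CellTiter-Glo luminescence) after 40 hr compound exposure of HepG2, 1500 cells/well, 37 °C. AC50 by Hill equation; 0% set by DMSO, 100% inhibition by 100 uM tamoxifen.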

A short description of experiment [8]: Cell Viability - MRC5 (AID 434).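 Further: potency means the concentration at half of the fitted maximal effect; cells exposed to compound for 40 hours at 37 °C; potency reflects cytotoxicity seen as loss of intracellular ATP.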 To be noted: MRC5 lung fibroblast viability, qHTS. The gist of the method:
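ATP luminescence read-out (CellTiter-Glo, 20 min RT) after 40 hr, 37 °C compound exposure of 1500 MRC5 cells/well. Data normalized to DMSO (basal) and 100 uM tamoxifen (100% inhibition); AC50 from standard Hill equation.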

Experiment [9] can be described thus: Cell Viability - SK-N-SH (AID 435). Further: potency means the concentration at half of the fitted maximal effect. The following applies: SK-N-SH neuroblastoma cell viability qHTS. The gist of the method: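 qHTS cytotoxicity: CellTiter-Glo ATP luminescence after 40 h compound exposure of human neuroblastoma SK-N-SH cells at 37 °C. AC50 derived by Hill-equation fitting, with DMSO as basal and 100 uM tamoxifen as full inhibition.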
Experiment [10] is described as follows: AP1 Signaling Pathway (AID 357; active means well fitted curve in either direction with a large enough effect, not every such curve was filed as active;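 further: ME-180 reporter cells stimulated with EGF at its EC50 level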). The following applies: ME-180 (cervical carcinoma) AP-1-bla reporter, EGF-induced, beta-lactamase ratio, 5 h; series mostly up to 17.2 µM. Summed up: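 A ratiometric CCF4 readout (405 nm excitation; 460 and 530 nm emission) quantified AP-1-driven beta-lactamase in ME-180 cells after 5 h with compound and EC50 EGF; AC50 values were derived for activators and inhibitors.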

Where “and” joins values, the source holds several entries; their conditions need not be identical. Identical values can stand only once. A number with no mark means an inactive call. Records with an inconclusive call do not appear. Calls of active or inactive are those of the source. Unless noted, the call rests on the fitted dose curve. A value given as a limit tells only on which side of the number the result lay.

Cytochrome P450 1A2 (Homo sapiens), sequence (P05177 whole entry, looked up): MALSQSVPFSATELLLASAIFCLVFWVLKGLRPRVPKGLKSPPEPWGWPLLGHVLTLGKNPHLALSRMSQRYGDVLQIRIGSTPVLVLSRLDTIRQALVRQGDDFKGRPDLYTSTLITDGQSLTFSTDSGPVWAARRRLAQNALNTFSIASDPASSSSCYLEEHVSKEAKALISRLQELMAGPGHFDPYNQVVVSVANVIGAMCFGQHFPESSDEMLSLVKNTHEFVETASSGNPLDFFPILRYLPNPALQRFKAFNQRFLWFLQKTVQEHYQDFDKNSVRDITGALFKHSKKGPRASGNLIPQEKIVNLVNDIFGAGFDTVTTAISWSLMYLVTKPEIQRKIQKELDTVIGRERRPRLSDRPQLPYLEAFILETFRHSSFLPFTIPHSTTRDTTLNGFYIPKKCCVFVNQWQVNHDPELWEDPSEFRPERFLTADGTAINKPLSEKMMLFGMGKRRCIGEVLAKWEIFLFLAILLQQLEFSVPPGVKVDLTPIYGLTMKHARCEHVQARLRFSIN

Take `c1cc(-c2sc(-c3ccncc3)c(-c3ccncc3)c2-c2ccncc2)ccn1`: the Potency in experiment [1] is more than 11.4 µM.
On the same count and under the same terms, to `O=C(O)CCc1nc(-c2ccccc2)c(-c2ccccc2)o1` belongs more than 11.4 µM.
Turning to `COc1cccc(-c2cc(=O)c3ccccc3o2)c1N`, in experiment [2], the Potency is 3.16 µM (active) and 200 nM (active). Besides, the outcome in [3] was inactive.
As to `O=c1[nH]cnc2c1ncn2[C@H]1CC[C@@H](CO)O1`, the Potency in experiment [4], in experiment [5], in experiment [6], in experiment [7], in experiment [8] and in experiment [9] was more than 92 µM in each case.
In the case of `CCN(CC)CCNC(=O)c1ccc(N)cc1`, the result in [10] and in [3] was inactive.
Consider `O=c1cc(-c2ccccc2)oc2cc(O)c(O)c(O)c12`, for which the Potency in experiment [2] was 398 nM (active) and 501 nM (active).
On the same count and under the same terms, for `CC(C)[C@H](CO)Nc1nc(Nc2ccc(C(=O)O)c(Cl)c2)c2ncn(C(C)C)c2n1` the value was “inactive”.
On the same count and under the same terms, for `CS(=O)c1ccc(-c2nc(-c3ccc(F)cc3)c(-c3ccncc3)[nH]2)cc1` (stereo unspecified) the value was 631 nM (active) and 3.98 µM (active).
For the compound `CC(=O)N[C@@H](CS)C(=O)O`, the result in experiment [10] and in experiment [3] was inactive.
For the compound `Nc1ncnc2c1ncn2[C@@H]1O[C@@H](CO)[C@H](O)[C@H]1O`, the outcome in [10] and in experiment [3] was inactive.
As for `COc1ccc(Cc2nccc3cc(OC)c(OC)cc23)cc1OC`, the Potency in experiment [2] was 25.1 µM (active) and 10 µM (active) and 31.6 µM (active).
`CN(C)CCC(c1ccccc1)c1ccccn1` (stereo unspecified): the Potency in [4], in experiment [5], in [6], in [7], in experiment [8] and in experiment [9] was more than 92 µM in each case.
